Test results taken from PubChem BioAssay (NCI).
Compounds without any hit were thinned out: in the full panel of roughly 83,000, 20% have a hit.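 Treatment: one concentration, 48 hours, 96-well format. Scoring: percent growth, with anything below 10 considered active.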 A number with no mark means an inactive call. Activity calls are given as the source filed them.

Key:
Experiment in all cases: NCI-60 one-dose screen, 48 h (100 = growth as untreated, 0 = no growth, -100 = all killed)
Details in all cases: 10 µM unless noted
NCI-H23 lung = test system: NCI-H23 lung
NCI-H322M lung = test system: NCI-H322M lung
HOP-62 NSCLC = test system: HOP-62 NSCLC
NCI-H460 lung = test system: NCI-H460 lung
HOP-92 NSCLC = test system: HOP-92 NSCLC
NCI-H522 lung = test system: NCI-H522 lung
A549/ATCC NSCLC = test system: A549/ATCC NSCLC
786-0 renal = test system: 786-0 renal
COLO 205 colon = test system: COLO 205 colon
DU-145 prostate = test system: DU-145 prostate
K-562 leukemia = test system: K-562 leukemia
MALME-3M melanoma = test system: MALME-3M melanoma
MDA-MB-231 breast = test system: MDA-MB-231 breast
RXF 393 renal = test system: RXF 393 renal
SF-268 CNS = test system: SF-268 CNS
SF-295 CNS = test system: SF-295 CNS
SF-539 CNS = test system: SF-539 CNS
UACC-257 melanoma = test system: UACC-257 melanoma
M14 melanoma = test system: M14 melanoma

Compound	growth (NCI-H23 lung)	growth (NCI-H322M lung)	growth (HOP-62 NSCLC)	growth (NCI-H460 lung)	growth (HOP-92 NSCLC)	growth (NCI-H522 lung)	growth (A549/ATCC NSCLC)	growth (786-0 renal)	growth (COLO 205 colon)	growth (DU-145 prostate)	growth (K-562 leukemia)	growth (MALME-3M melanoma)	growth (MDA-MB-231 breast)	growth (RXF 393 renal)	growth (SF-268 CNS)	growth (SF-295 CNS)	growth (SF-539 CNS)	growth (UACC-257 melanoma)	growth (M14 melanoma)
COC(=O)Nc1nc2ccc(C(=O)c3ccc(N(C)C4COC4)cc3)cc2[nH]1	30.5%	48.3%	10.2%	3.28% (active)	46.8%	-31.5% (active)	14.9%	27.8%	-38.8% (active)	12.7%	7.83% (active)	53.8%	37.8%	22.1%	41.5%	13.3%	-7% (active)	44.4%	3.69% (active)
CCc1nc2cc(/C=C/C(=O)NO)c(F)cc2c(=O)n1CCc1ccccc1	-5.22% (active)	20.5%	-4.23% (active)	3.81% (active)	7.39% (active)	10.6%	-2.46% (active)	0.452% (active)	-33.1% (active)	4.01% (active)	6.83% (active)		15.5%	-21.3% (active)	8.51% (active)	13.5%	1.7% (active)		3.41% (active)
COCc1c(-c2ccc(NC(=O)Nc3cc(C(F)(F)F)ccc3F)c(F)c2)c2c(N)ncnn2c1CN1CCOCC1	-53.4% (active)	-17% (active)	-58.9% (active)	-47.2% (active)	-32.8% (active)	-55.3% (active)	-18.8% (active)	-43.5% (active)	-88.8% (active)	-4% (active)	1.74% (active)	-37% (active)	-50% (active)	-88.4% (active)	-14.5% (active)	-54.2% (active)	-71.5% (active)	-9.75% (active)	-41% (active)
CCOc1cc2ncc(C#N)c(Nc3ccc(OCc4ccccn4)c(Cl)c3)c2cc1NC(=O)/C=C/CN(C)C	39.9%	0.942% (active)	38.6%	-62.2% (active)	39.3%	6.98% (active)	22.3%	-74.7% (active)	27.4%	4.49% (active)	-47.5% (active)	-72.3% (active)	-40% (active)	-77.4% (active)	-36.7% (active)	54.1%	22%	52.8%	-82.4% (active)
Cc1nc(Nc2n[nH]c3c2CN(C(=O)N[C@H](CN(C)C)c2ccccc2)C3(C)C)c2sccc2n1	-22.8% (active)	-19.1% (active)	-46.5% (active)	-42.8% (active)	-62.4% (active)	-45% (active)	0.0643% (active)	-15% (active)	-88.6% (active)	6.06% (active)	4.69% (active)	-71.4% (active)	-29.1% (active)	-77.3% (active)	-18.4% (active)	-3.9% (active)	-54.8% (active)	-54.6% (active)	-54.8% (active)
Cn1cnc2c(F)c(Nc3ccc(Br)cc3F)c(C(=O)NOCCO)cc21	22%	18.9%	32.7%	62.6%	-4.91% (active)	60.9%	30.9%	67.4%	-2.54% (active)	64.2%	49.4%	-2.35% (active)	34.9%	19.5%	70.8%	76.3%	62.6%	-25.8% (active)	2.5% (active)
CCCCCCCC(=O)SCC/C=C/[C@@H]1CC(=O)NCc2cccc(n2)C2=N[C@@](C)(CS2)C(=O)N[C@@H](C(C)C)C(=O)N1	41.7%	15.6%	12.3%	20%	38%	-1.71% (active)	15.4%	54%	-41.6% (active)	28.9%	16%	2.46% (active)	21.9%		53.6%	-1.52% (active)	48.6%		35.6%
Cc1ccc2oc(=O)cc(-c3cc(-c4cc5ccccc5oc4=O)nc(N)c3C#N)c2c1	62.7%	72.8%	35.9%	27%	40.1%	87.6%	54.8%	15.6%	80.2%	61.6%	81%	51.3%	55.5%		48.1%	63.4%	59.8%		85.7%
